HepG2 tox-1 = kills HepG2 cells in TGF-b inhibitor counter-screen; HepG2 CAGA-GFP viability, ATP luminescence, 18 h; Potency, µM (top dose mostly 46.1 µM), for the others: at the highest dose activity change, negative = cytotoxicity, hits mostly cytotoxic; 410,000 compounds, 0.76% hits; AID 588856
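CellTiter-Glo luminescence gave cytotoxicity after 18 hours at 37 degrees C. The cells were HepG2 CAGA-GFP in 1% FBS DMEM, stimulated with 500 pg/mL TGF-beta after compound addition. %Activity was normalised to no-cell wells (complete cell-killing) and DMSO (no toxicity), and curves were fitted and classified.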
Gal4-VP16 FLuc = counter-screen for ROR gamma inhibitors: Gal4-VP16 reporter; Drosophila S2 Gal4-VP16 UAS-luciferase, luminescence, 20 h; 310,000 compounds, 3.5% hits; Potency, µM (highest dose often 53.6 µM), without a hit: top-dose activity, negative = inhibition, most hits filed as inhibitors;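 also: Gal4-VP16 expression switched on by copper sulfate through the metallothionein promoter; % is scaled to controls: 0 for no effect and ±100 for the full control effect; nearly all actives have a fitted effect of over 50% in size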
S2 tox = reduces viability in counter-screen for ATXN expression inhibitors | S2 cells (HEK-293 line with an ATXN2-luciferase reporter) viability, CellTiter-Fluor protease fluorescence, 24 h | AID 651635 | 400,000 compounds, 0.49% hits | Potency, µM (titrated, usually from 56.7 µM), usual class: cytotoxic; also: nearly all actives have a fitted effect of over 40% in size
ATXN2 expr inh = ATXN2 expression inhibition. 360,000 compounds, 0.72% hits. Potency, µM (titrated, usually from 57 µM), without a hit: at the highest dose activity change, negative = inhibition, actives largely listed as inhibitors. HEK-293 ATXN2-luciferase reporter, luminescence, 24 h; also: % is scaled to controls: 0 for no effect and ±100 for the full control effect; nearly all actives have a fitted effect of over 55% in size
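qHTS (up to 57 uM final) was run with 24 h compound exposure of reporter cells at 37 °C. Each well was multiplexed: SteadyGlo luminescence measured ATXN2-luciferase expression after a fluorogenic Gly-Phe-AFC viability readout (25 uM final).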
RORgamma inh = blocks mouse ROR gamma transcriptional activity. AID 2551. Potency, µM (titrated, usually from 53.6 µM), without a hit: top-dose activity change, negative = inhibition, actives largely listed as inhibitors. P51450. Drosophila S2 Gal4-RORgamma UAS-luciferase reporter, 20 h. 310,000 compounds, 5.4% hits; also: % is scaled to controls: 0 for no effect and ±100 for the full control effect; nearly all actives have a fitted effect of over 60% in size
Target sequence (P51450 whole entry, looked up, the tested form may be a part): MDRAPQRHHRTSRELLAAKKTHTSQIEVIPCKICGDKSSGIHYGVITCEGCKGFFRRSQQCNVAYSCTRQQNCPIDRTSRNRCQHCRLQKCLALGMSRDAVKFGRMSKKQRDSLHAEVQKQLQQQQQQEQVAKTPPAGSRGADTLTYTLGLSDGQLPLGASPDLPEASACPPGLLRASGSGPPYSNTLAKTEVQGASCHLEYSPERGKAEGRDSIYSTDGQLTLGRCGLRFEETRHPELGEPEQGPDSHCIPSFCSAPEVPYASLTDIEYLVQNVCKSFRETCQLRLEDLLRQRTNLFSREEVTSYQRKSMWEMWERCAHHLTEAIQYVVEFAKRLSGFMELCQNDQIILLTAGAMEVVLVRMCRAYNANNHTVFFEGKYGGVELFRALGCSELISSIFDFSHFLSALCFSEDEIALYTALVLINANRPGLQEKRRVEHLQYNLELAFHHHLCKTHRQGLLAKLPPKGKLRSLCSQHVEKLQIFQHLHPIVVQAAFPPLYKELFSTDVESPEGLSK
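Schneider cells (Drosophila), stable Gal4 DBD–ROR gamma + UAS-luc; 1 hr cmpd preincubation; Cu2+ induction 700 uM final; 20 hr ambient; luminescence.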
TGFb SMAD3 inh = TGF-b pathway inhibition; HepG2 CAGA-GFP TGF-b/SMAD3 reporter, GFP fluorescence, 18 h; TGF-beta stimulated, 500 pg/mL final; Potency, µM (titrated, usually from 46.1 µM), inactives show at the top dose activity, negative = inhibition, hits mostly inhibitors; 410,000 compounds, 1.2% hits; AID 588855; also: % is scaled to controls: 0 for no effect and ±100 for the full control effect; nearly all actives have a fitted effect of over 65% in size
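Inhibition was scored as loss of TGF-beta-induced (500 pg/mL final, 18 hours, 37 degrees C) GFP in HEPG2 cells carrying a CAGA-GFP reporter, in DMEM with 1% FBS. Well GFP was summed per cell; Activity was normalised to unstimulated and stimulated DMSO wells, then concentration-response fitting.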
TGFb confirm = confirmation of TGF-b signaling inhibitors in HepG2 reporter cells; Potency, µM (top dose mostly 46.1 µM), for the others: at the highest dose activity, negative = inhibition, hits mostly inhibitors; 1,600 compounds, 63% hits; shares compounds with TGFb SMAD3 inh; HepG2 CAGA-GFP TGF-b reporter, GFP fluorescence, 18 h; cells stimulated with TGF-beta, 500 pg/mL; also: % is scaled to controls: 0 for no effect and ±100 for the full control effect; nearly all actives have a fitted effect of over 65% in size
HepG2 tox-2 = HepG2 cytotoxicity, TGF-b inhibitor counterscreen. 1,600 compounds, 27% hits. Potency, µM (titrated, usually from 46.1 µM), for the others: at the top dose activity, negative = cytotoxicity, actives largely listed as inhibitors. shares compounds with TGFb SMAD3 inh. HepG2 CAGA-GFP viability, ATP luminescence, 18 h; cells stimulated with TGF-beta, 500 pg/mL. AID 720535; also: % is scaled to controls: 0 for no effect and ±100 for the full control effect; nearly all actives have a fitted effect of over 70% in size
CCL64 TGFb inh = TGF-b inhibition, CCL64 orthogonal assay | Potency, µM (top dose mostly 46.1 µM), for inactives: at the top dose activity, negative = inhibition, most hits filed as inhibitors | shares compounds with TGFb SMAD3 inh | 1,600 compounds, 41% hits | CCL64 CAGA-GFP reporter, TGF-b stimulated, GFP fluorescence, 18 h | AID 720536; also: nearly all actives have a fitted effect of over 65% in size
COP TGFb inh = validation of TGF-b inhibitors in HepG2 COP promoter reporter | shares compounds with TGFb SMAD3 inh | HepG2 COP-GFP TGF-b reporter, GFP fluorescence, 18 h; cells stimulated by added recombinant TGF-beta | AID 720537 | 1,600 compounds, 3% hits | Potency, µM (series often up to 46.1 µM), for inactives: at the highest dose activity, negative = inhibition, most hits filed as inhibitors; also: nearly all actives have a fitted effect of over 70% in size
Active calls of the source: *. Only some compounds are listed: those with a hit (about 6.3% of all), similar ones and a draw of the others. Calls follow the shape of the dose curve; as a rule, active = well fitted curve in the direction sought with a large enough effect; inconclusive = small, poorly fitted or top-dose-only effect, or another doubt; inactive = no such curve, though single readings can be large; an effect the other way counts as inactive or inconclusive. Potency is read from the fitted curve at half-maximal effect.

How did Cc1ccc(-n2cc(CNC(C)c3cnn(C)c3)c(-c3ccc(F)cc3)n2)cc1 (configuration not stated) do in these assays?
HepG2 tox-1: 7%; Gal4-VP16 FLuc: -10%; S2 tox: inactive; RORgamma inh: -27%; TGFb SMAD3 inh: -23%

Results for Cc1cc(/C=N/NC(=O)C(O)(c2ccccc2)c2ccccc2)c(C)n1-c1cccc(C(=O)O)c1 ?
HepG2 tox-1: 3%; Gal4-VP16 FLuc: 6%; S2 tox: inactive; RORgamma inh: -9%; TGFb SMAD3 inh: 7%

Results for Cc1ccc(S(=O)(=O)N2CCN(c3nc(-c4ccc(F)cc4)nc4cc(Cl)ccc34)CC2)cc1 ?
HepG2 tox-1: -16%; TGFb SMAD3 inh: -30%

Results for O=C(c1cc(-c2ccc(Br)cc2)nc2ccccc12)N1CCN(c2ccccc2O)CC1 ?
HepG2 tox-1: -2%; S2 tox: inactive; ATXN2 expr inh: 12%; TGFb SMAD3 inh: 11µM*; TGFb confirm: 6.5µM*; HepG2 tox-2: inconclusive; CCL64 TGFb inh: inconclusive; COP TGFb inh: 2%

Results for O=C(Nc1cccc2c(=O)[nH][nH]c(=O)c12)c1ccc([N+](=O)[O-])cc1 ?
HepG2 tox-1: -36%; S2 tox: inactive; ATXN2 expr inh: 17%; TGFb SMAD3 inh: 41%

Results for O=C(c1ccco1)N1CCN(C(=O)C2CCCc3c2[nH]c2ccc(Cl)cc32)CC1 (configuration not stated) ?
HepG2 tox-1: -34%; Gal4-VP16 FLuc: 2%; S2 tox: inactive; ATXN2 expr inh: 27%; RORgamma inh: inconclusive; TGFb SMAD3 inh: 1µM*; TGFb confirm: inconclusive; HepG2 tox-2: inconclusive; CCL64 TGFb inh: inconclusive; COP TGFb inh: 10%

How did CC(=O)NC(=S)NNC(=O)CCc1ccccc1 do in these assays?
HepG2 tox-1: -41%; Gal4-VP16 FLuc: -6%; S2 tox: inactive; ATXN2 expr inh: -26%; RORgamma inh: 34%; TGFb SMAD3 inh: 1%

Results for O=C(Nc1nnc(SCc2ccc(F)cc2)s1)c1ccccn1 ?
HepG2 tox-1: -32%; Gal4-VP16 FLuc: 1.4µM*; S2 tox: inconclusive; ATXN2 expr inh: inconclusive; RORgamma inh: 0.79µM*; TGFb SMAD3 inh: 1.6µM*; TGFb confirm: inconclusive; HepG2 tox-2: inconclusive; CCL64 TGFb inh: 18µM*; COP TGFb inh: 55%

How did CC(=O)Nc1ccc2nc(NC(=O)c3ccc([N+](=O)[O-])o3)sc2c1 do in these assays?
HepG2 tox-1: 0%; Gal4-VP16 FLuc: 10µM*; S2 tox: inactive; ATXN2 expr inh: 3%; RORgamma inh: inconclusive; TGFb SMAD3 inh: 5µM*; TGFb confirm: 1.8µM*; HepG2 tox-2: 21µM*; CCL64 TGFb inh: inconclusive; COP TGFb inh: 21%

Results for CC(C)C[C@@H](CN1CCCC1CN1C(=S)NC[C@@H]1Cc1ccc(O)cc1)N1C[C@H](Cc2ccc(O)cc2)N(CC2CCCCC2)C1=S (some centres not stated) ?
HepG2 tox-1: -100%; S2 tox: inconclusive; ATXN2 expr inh: inconclusive; TGFb SMAD3 inh: 10µM*; TGFb confirm: 8.2µM*; HepG2 tox-2: inconclusive; CCL64 TGFb inh: inconclusive; COP TGFb inh: inconclusive

What do the screens show for `COc1ccccc1NS(=O)(=O)c1ccc(-c2cnc(C3CC3)o2)cc1`?
HepG2 tox-1: -24%; Gal4-VP16 FLuc: -1%; S2 tox: inactive; RORgamma inh: -6%; TGFb SMAD3 inh: 11µM*; TGFb confirm: inconclusive; HepG2 tox-2: inconclusive; CCL64 TGFb inh: inconclusive; COP TGFb inh: 4%

What do the screens show for `CCOC(=O)C#CC(CCc1ccccc1)OS(N)(=O)=O` (configuration not stated)?
HepG2 tox-1: -28%; Gal4-VP16 FLuc: -14%; S2 tox: inactive; ATXN2 expr inh: 9%; RORgamma inh: 36%; TGFb SMAD3 inh: 0.71µM*; TGFb confirm: -29%; HepG2 tox-2: -6%; CCL64 TGFb inh: inconclusive; COP TGFb inh: -22%

Results for c1ccc(-c2noc(-c3ccno3)n2)nc1 ?
HepG2 tox-1: 8%; Gal4-VP16 FLuc: -1%; S2 tox: inactive; RORgamma inh: 23%; TGFb SMAD3 inh: 8%

Results for CCCN(Cc1cccs1)C(=O)Nc1ccccc1C ?
HepG2 tox-1: 3%; TGFb SMAD3 inh: inconclusive

How did CCCCCCCCOC(=O)C[N+](C)(C)C/C=C(/C)Cl do in these assays?
HepG2 tox-1: 4%; Gal4-VP16 FLuc: inconclusive; S2 tox: inactive; RORgamma inh: 79%; TGFb SMAD3 inh: 0%

Results for NC1=NC[C@@H](Cc2ccc(O)cc2)N1CCC12CC3CC(CC(C3)C1)C2 ?
HepG2 tox-1: -64%; S2 tox: inconclusive; ATXN2 expr inh: inconclusive; TGFb SMAD3 inh: 10µM*; TGFb confirm: -17%; HepG2 tox-2: -17%; CCL64 TGFb inh: 9%; COP TGFb inh: 0%

What do the screens show for `COc1cc2c(cc1OC)C(C)N(C(=O)c1cc(C)on1)CC2` (configuration not stated)?
HepG2 tox-1: 4%; Gal4-VP16 FLuc: 5%; S2 tox: inconclusive; ATXN2 expr inh: 0%; RORgamma inh: -15%; TGFb SMAD3 inh: 11µM*; TGFb confirm: 7.3µM*; HepG2 tox-2: 1%; CCL64 TGFb inh: inconclusive; COP TGFb inh: inconclusive
